ELG1 genotox: qHTS screen for small molecules that induce genotoxicity in human embryonic kidney (HEK293T) cells expressing luciferase-tagged ELG1; hit rate 1.3% among 330,000; HEK293T ELG1-luciferase reporter, luminescence, 16 h; Potency, µM (titrated, usually from 46 µM), inactives show at the top dose activity change, positive = activation, usual class: activators; also: % of control where 0% means no effect; nearly all actives have a fitted effect of over 60% in size
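Quantitative HTS format in 1536-well plates. HEK293T ELG1-luciferase reporter cells receive test compound and are incubated 16 hr at 37 °C, 5% CO2; ONE-Glo added, 30 min room temperature, then luminescence read.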
FLuc counter: qHTS profiling assay for firefly luciferase inhibitor/activator using purifed enzyme and Km concentrations of substrates (counterscreen for miR-21 project); Luciferin 4-monooxygenase (Photinus pyralis), P08659; purified FLuc, Km substrates, luminescence inhibition; Potency, µM (top dose mostly 57.5 µM), for inactives: top-dose activity change, negative = inhibition, usual class: inhibitors; hit rate 6.9% among 360,000;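 also: plate controls were vehicle for no effect and reference inhibitor for full effect; nearly all actives have a fitted effect of over 55% in size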
Target sequence (P08659 whole entry, looked up): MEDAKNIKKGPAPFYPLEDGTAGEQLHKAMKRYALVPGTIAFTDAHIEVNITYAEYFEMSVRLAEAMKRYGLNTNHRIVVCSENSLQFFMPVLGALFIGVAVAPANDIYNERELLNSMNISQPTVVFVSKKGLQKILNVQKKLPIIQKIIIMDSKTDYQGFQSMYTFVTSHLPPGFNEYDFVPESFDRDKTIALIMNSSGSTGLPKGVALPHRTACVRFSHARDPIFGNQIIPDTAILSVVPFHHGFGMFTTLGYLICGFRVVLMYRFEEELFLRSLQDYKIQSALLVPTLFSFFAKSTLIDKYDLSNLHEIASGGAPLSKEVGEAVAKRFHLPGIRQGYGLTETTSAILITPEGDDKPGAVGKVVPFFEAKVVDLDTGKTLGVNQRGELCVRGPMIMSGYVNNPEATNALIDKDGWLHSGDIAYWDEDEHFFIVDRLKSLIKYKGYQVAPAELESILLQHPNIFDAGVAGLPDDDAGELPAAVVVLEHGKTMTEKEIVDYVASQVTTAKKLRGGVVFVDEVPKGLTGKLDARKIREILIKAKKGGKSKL
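Purified P. pyralis luciferase (10nM final) with 10uM D-luciferin and 10uM ATP (Km levels) in 50mM Tris acetate pH 7.5, 10mM Mg acetate, 0.01% Tween-20, 0.05% BSA; qHTS 6-point titration, ~60 µM downward; luminescence read.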
SMN2 splice enh: qHTS Assay for Enhancers of SMN2 Splice Variant Expression; HEK293 SMN2-luciferase splicing reporter, luminescence, 30-36 h; Potency, µM (doses to about 46.1 µM), for inactives: at the highest dose activity change, positive = activation, actives largely listed as activators; hit rate 2.8% among 210,000; also: % of control where 0% means no effect; nearly all actives have a fitted effect of over 55% in size
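qHTS luciferase splicing reporter: luminescence rises when SMN2 exon 7 is included in transfected HEK293 cells. Compound exposure lasted 30-36 h at 37C, with 4.5 mM final sodium butyrate as control, followed by a ONE-Glo read.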
Rab9 promoter act: qHTS Assay for Rab9 Promoter Activators; Potency, µM (doses to about 9.22 µM), inactives show at the highest dose activation, negative = inhibition, usual class: activators; hit rate 2.8% among 320,000; Huh7 Rab9 promoter-luciferase reporter, luminescence, 24 h; also: % of control where 0% means no effect; nearly all actives have a fitted effect of over 60% in size
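Promoter activation is measured as luciferase luminescence in Huh7 cells stably transfected with a Rab9 promoter–luciferase construct, following 24 h compound exposure at 37 °C and 10 min reagent incubation at ambient temperature.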
NPC1 prom act: qHTS Assay for NPC1 Promoter Activators. Huh7 NPC1 promoter luciferase reporter, 24 h. Potency, µM (series often up to 9.22 µM), inactives show at the highest dose activation, most hits filed as activators. hit rate 2.4% among 320,000. AID 485313, 2010; also: % of control where 0% means no effect; nearly all actives have a fitted effect of over 60% in size
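Readout is luciferase luminescence, reflecting NPC1 promoter activation in stably transfected Huh7 cells after 24 h compound exposure at 37 °C in reduced-serum medium with 10% FBS.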
ELG1 DNA repair: qHTS screen for small molecules that inhibit ELG1-dependent DNA repair in human embryonic kidney (HEK293T) cells expressing luciferase-tagged ELG1; Potency, µM (top dose mostly 46.1 µM), inactives show at the highest dose activity change, negative = inhibition, hits mostly inhibitors; HEK293T ELG1-luciferase reporter, luminescence, 16 h; DNA damage induced by 5-fluorouridine; hit rate 2.3% among 330,000; also: % is scaled to controls: 0 for no effect and ±100 for the full control effect; nearly all actives have a fitted effect of over 55% in size
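Quantitative HTS, concentration-response format. 2,000 cells/well co-treated with 5-fluorouridine and compound, 16 hr in 5% CO2 at 37 °C; ONE-Glo luminescence read after 30 min.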
* marks the source's active call; other numbers are inactive results; ? = inconclusive; . = no result shown. In the library only some 9.3% were active in any assay of this set; here they are far more common. Calls follow the shape of the dose curve; as a rule, active = well fitted curve in the direction sought with a large enough effect; inconclusive = small, poorly fitted or top-dose-only effect, or another doubt; inactive = no such curve, though single readings can be large; an effect the other way counts as inactive or inconclusive. Potency is read from the fitted curve at half-maximal effect.

SMILES	ELG1 genotox	FLuc counter	SMN2 splice enh	Rab9 promoter act	NPC1 prom act	ELG1 DNA repair
COc1cc(/C=C(\C#N)C(=O)Nc2ccccc2C(=O)O)cc(Cl)c1OC	-0.4%	26.9µM*	1.6%	-0.6%	-8.6%	-20.7%
N/C(=N\OC(=O)c1cc(-c2ccccc2)nc2ccccc12)c1ccc(Cl)cc1	-1.7%	?	-6.6%	-1.4%	-3.8%	11.4%
Cc1ccc(C(=O)COC(=O)C(C)N2C(=O)C3C4C=CC(C4)C3C2=O)cc1 (centres undefined)	1.2%	?	-5.1%	-4.2%	7.6%	-1.0%
CC(C)=NNc1nc(-c2ccccc2)cs1	?	19µM*	-16.6%	12.3%	15.6%	?
Cc1ccccc1N(CC(=O)NCCc1ccccc1)C(=O)c1csnn1	-1.2%	1.9%	.	-2.4%	1.5%	-0.7%
O=C(/C=C/c1ccccc1)Nc1cccc(S(=O)(=O)Nc2ccccc2F)c1	-2.6%	6.75µM*	12.0%	-2.7%	-1.5%	-5.0%
OCC1CCCN(C(=S)Nc2ccc(Oc3ccccc3)cc2)C1 (centres undefined)	16.7%	13.5µM*	.	1.78µM*	?	?
CC(=O)c1ccc(NC(=O)c2ccc(-n3cnnc3)cc2)cc1	.	0.8%	.	.	.	.
COc1ccc([N+](=O)[O-])cc1NS(=O)(=O)c1cccc(C(=O)NCCCN2CCCC2=O)c1	-0.1%	.	.	.	.	14.8%
O=C1N=C(N2CCN(c3ccccc3)CC2)S/C1=C\c1ccco1	-2.0%	?	-5.1%	0.0%	6.9%	?
COc1ccc(CN(C)C2CCCCC2)c(C)c1C	-6.0%	4.9%	8.2%	0.2%	-3.5%	0.0%
C=CCN(c1ccccc1OC)S(=O)(=O)c1cccc(C(=O)OCC(=O)c2c[nH]c3ccccc23)c1	-7.0%	-6.3%	-13.7%	-4.4%	-3.2%	23.1µM*
Cc1cc(C)n(-c2nnc(NC34CC5CC(CC(C5)C3)C4)nn2)n1	?	2.39µM*	11.2µM*	3.55µM*	2µM*	?
O=S(=O)(NCc1cccs1)NCc1ccccc1F	5.4%	2.6%	4.0%	0.0%	0.6%	8.5%
CS(=O)(=O)c1ccc2nc(NC(=O)c3ccc(NS(=O)(=O)c4ccc(F)c(F)c4)cc3)sc2c1	-7.1%	?	.	-2.2%	8.3%	?
Cn1c(=O)c2sccc2n2c(CCCC(=O)N3CCN(c4ccccn4)CC3)nnc12	-5.3%	-0.6%	.	0.4%	-1.4%	1.8%
COc1ccccc1C(=O)Nc1nnc(SCC(=O)NC2CCCC2)s1	2.31µM*	4.78µM*	.	.	0.631µM*	?
CCOC(=O)C1=CN(Cc2ccco2)S(=O)(=O)N(C)C1c1ccccc1 (centres undefined)	-0.3%	.	.	.	.	-12.9%
O=C(NC1CCCC1)C1CC(=O)N(c2ccc(F)c(Cl)c2)C1 (centres undefined)	1.6%	-0.3%	.	1.3%	-1.6%	-1.1%
CCc1ccc(-c2nc3cc(NC(=O)c4ccc(C)c(C)c4)ccc3o2)cc1	.	-1.5%	-21.6%	.	.	.
c1ccc2c(c1)ncc1cccn12	-8.0%	-3.3%	-0.4%	13.0%	-0.9%	?
O=C(C[n+]1ccn(-c2ccccc2)c1)c1ccc([N+](=O)[O-])cc1	-3.7%	-1.2%	.	26.9%	-0.1%	-18.4%
COc1ccc(-c2ccc(CCC(=O)O)n2Cc2ccco2)cc1	-0.6%	?	.	-1.3%	0.8%	-3.9%
CCOC(=O)c1cnc2cc(C)nn2c1C	0.8%	-2.7%	-25.7%	2.3%	-2.7%	9.9%
O=C(Nc1ccc2oc(-c3cccnc3)nc2c1)c1ccco1	16.3%	15.1µM*	3.3%	?	?	?
SMILES	ELG1 genotox	FLuc counter	SMN2 splice enh	Rab9 promoter act	NPC1 prom act	ELG1 DNA repair
O=C(Nc1ccc(SC(F)F)cc1)c1ccccc1F	?	13.5µM*	17.8µM*	1.78µM*	2.51µM*	?
O=C1N=c2ccccc2=C1c1sc(=S)n(CC2CCCO2)c1O (centres undefined)	-2.7%	-0.1%	-6.9%	-1.5%	-0.2%	0.4%
COC(=O)CSc1nc2ccc(C)cc2cc1C#N	?	?	2.82µM*	0.794µM*	3.55µM*	?
Cc1ccc(-c2nc(C(=O)NCc3ccc(Cl)cc3)c3n2CCCCC3)cc1	.	-12.7%	.	.	.	.
C=CCOc1ccc(C2NC(=S)NC3=C2CCc2ccccc23)cc1 (centres undefined)	23.8%	6.01µM*	.	-11.0%	1.3%	5.17µM*
O=C(Nc1ccccc1)c1nc2ccccc2s1	2.91µM*	1.07µM*	3.16µM*	2.51µM*	2.82µM*	?
COc1ccccc1OCC(=O)Nc1ncc(C)s1	?	2.39µM*	.	1.78µM*	1.58µM*	?
CCN1CCN(CCCNC(=O)CCC(=O)N2CCOc3ccccc32)CC1	0.6%	2.6%	.	3.3%	-3.1%	3.3%
CC(C)c1ccc(NC(=O)c2ccc(NC(=O)CCS(=O)(=O)c3cccs3)cc2)cc1	.	-1.2%	-3.5%	.	.	.
CCOc1ccc(CC(=O)NNC(=O)/C=C/C(=O)O)cc1	1.0%	2.0%	.	-2.2%	-3.6%	16.8%
COc1ccc2oc(-c3ccc(C)c(NC(=O)c4ccc(N5CCOCC5)c([N+](=O)[O-])c4)c3)nc2c1	?	6.01µM*	4.1%	3.8%	16.1%	?
COc1ccc(CNC(=O)Cc2csc3nc(-c4ccc(C)cc4)cn23)cc1	.	16.9µM*	.	.	.	.
CCNc1nc(NC(C)CC)nc(Oc2ccc(OCC)nn2)n1 (centres undefined)	?	-1.9%	5.62µM*	-3.0%	-9.5%	?
Cn1cc(C(=O)N/N=C/c2cccs2)c2ccccc21	?	15.1µM*	22.4µM*	?	?	?
COc1ccc(/C=N/NC(=O)CCC(=O)Nc2ccccc2)cc1OC	-0.3%	-18.4%	10.1%	-6.6%	1.3%	8.1%
CC(=O)Nc1ccc(Nc2nc(C)nc3c2oc2ccccc23)cc1	-11.4%	-15.5%	.	-2.3%	-0.9%	?
Cc1ccc(C(=O)Oc2oc(-c3ccccc3)nc2C=Nc2ccc(N(C)C)cc2)cc1	?	13.5µM*	8.91µM*	?	?	?
CC(C)c1nnc(NC(=O)CSc2nnc(NC(=O)c3c(F)cccc3F)s2)s1	16.1%	8.49µM*	28.3%	27.5%	18.4%	?
CC(=O)Cc1nsc(Nc2cccc(C)c2)n1	14.7%	-10.9%	8.8%	18.1%	18.9%	?
NC(=O)c1ccc(NC(=O)c2cccc(Oc3ccccc3)c2)cc1	10.2%	4.9%	-6.5%	-6.7%	-1.4%	3.7%
CCOC(=O)Cc1nn(Cc2nc(-c3ccc(C#N)cc3)cs2)c(=O)c2ccccc12	-11.7%	1.3%	.	-12.2%	-3.5%	10.3µM*
